Results filed as inconclusive are left out. The source made the active and inactive calls. Unless noted, calls come from the whole dose curve; as a rule, active = well fitted curve in the direction sought with a large enough effect in the repeat runs; inconclusive = weak or mixed curves; inactive = no such curve, though single readings can be large; an effect the other way counts as inactive or inconclusive.
What was measured:
[1] = target: Retinoic acid receptor RXR-alpha (Homo sapiens) (UniProt P19793); experiment: qHTS assay to identify small molecule agonists of the RXR signaling pathway (AID 1159527; calls by dose curve; note: nearly all actives have a fitted effect of over 35% in size)
Outline: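 16 hr incubation of compound-treated RXR-alpha-UAS-bla HEK 293T cells (2% charcoal-stripped FBS, 37 C) preceded a 2 hr room-temperature LiveBLAzer FRET substrate step and blue/green fluorescence measurement.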

[2] = qHTS assay to identify small molecule agonists of the RXR signaling pathway - cell viability counter screen (AID 1159529);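 note: HEK 293T cells carrying an RXR-alpha UAS beta-lactamase reporter; series mostly up to about 77 µM; nearly all actives have a fitted effect of over 50% in size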
Outline: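 In this parallel viability measure, GeneBLAzer RXR-alpha HEK 293T cells (2% charcoal-stripped FBS) were given a 5 hr preincubation, treated with compounds 16 hr at 37 C, and read by CellTiter-Glo luminescence.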

[3] = qHTS assay to identify small molecule antagonists of the retinoid acid receptor (RAR) signaling pathway - cell viability counter screen (AID 1159551); note: nearly all actives have a fitted effect of over 35% in size
Outline: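 Cytotoxicity counter screen: ATP content quantified by CellTiter-Glo luminescence in C3RL4 cells treated 6 hr at 37 C with compound and retinol (1 uM final). Cells plated at 1,000/well and cultured overnight before dosing.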

[4] = qHTS assay to identify small molecule antagonists of the retinoic acid receptor (RAR) signaling pathway (AID 1159552; note: nearly all actives have a fitted effect of over 50% in size)
Outline: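 C3RL4 RARE-luc cells, overnight plating; retinol 1 uM final added right after compound; 6 hr 37 C; luciferase read at 30 min RT.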

[5] = qHTS assay to identify small molecule agonists of the retinoic acid receptor (RAR) signaling pathway (AID 1159553)
Outline: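 Luminescence was measured 30 min after luciferase reagent addition at room temperature. Before that, C3RL4 reporter cells (1,000 per well, plated overnight) were treated with compound for 6 hr at 37 C and 5% CO2.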

[6] = qHTS assay to identify small molecule antagonists of the estrogen related receptor (ERR) signaling pathway from Tox21 library - cell viability counter screen (AID 1224834); note: nearly all actives have a fitted effect of over 30% in size
Outline: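 CellTiter-Fluor fluorescence, read after 30 min at 37 C, measures viability of ERR cells. Cells plated at 2,000/well and incubated 6 h before pin-tool compound addition, then exposed 17.5 hours at 37 C.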

[7] = target: Luciferin 4-monooxygenase (Photinus pyralis) (UniProt P08659); experiment: qHTS assay to identify small molecule inhibitors of firefly luciferase (AID 1224835); note: series mostly up to about 120 µM; nearly all actives have a fitted effect of over 25% in size
Outline: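 Biochemical qHTS: compounds run as interplate titrations against purified firefly enzyme, with D-luciferin and ATP each at its KM concentration. Light output recorded by CCD imaging.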

[8] = qHTS assay to identify small molecule agonists of the constitutive androstane receptor (CAR) signaling pathway - cell viability counter screen (AID 1224836); note: series mostly up to about 92 µM; nearly all actives have a fitted effect of over 45% in size
Outline: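 Using CellTiter-Fluor, viability of HepG2 cells harbouring hCAR and CYP2B6-2.2kb was measured following 23 h incubation with a 15-concentration compound series plus PK11195 (0.75 uM final).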

[9] = qHTS assay to identify small molecule antagonists of the constitutive androstane receptor (CAR) signaling pathway - cell viability counter screen (AID 1224837); note: series mostly up to about 92 µM; nearly all actives have a fitted effect of over 45% in size
Outline: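 Cytotoxicity counter-screen: CellTiter-Fluor fluorescence after 23 h compound exposure (15-point qHTS) in double-stable HepG2-CYP2B6-hCAR cells, with 50 nM CITCO added.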

[10] = target: Nuclear receptor subfamily 1 group I member 3 (Homo sapiens) (UniProt Q14994); experiment: qHTS assay to identify small molecule antagonists of the constitutive androstane receptor (CAR) signaling pathway (AID 1224838);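 note: HepG2 cells stably expressing hCAR with CYP2B6 luciferase reporter stimulated by CITCO; nearly all actives have a fitted effect of over 40% in size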
Outline: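 Antagonism measured as luciferase signal (ONE-Glo, 30 min, room temperature) in CAR-stimulated cells: HepG2-CYP2B6-hCAR double-stable line exposed 24 hr at 37 C to compound in a 15-point series plus 50 nM CITCO.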

[11] = target: Nuclear receptor subfamily 1 group I member 3 (Homo sapiens) (UniProt Q14994); experiment: qHTS assay to identify small molecule agonists of the constitutive androstane receptor (CAR) signaling pathway (AID 1224839);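 note: HepG2 cells stably carrying human CAR and a CYP2B6 luciferase reporter; series mostly up to about 92 µM; nearly all actives have a fitted effect of over 15% in size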
Outline: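 Double-stable HepG2 cells (hCAR, CYP2B6-2.2kb) seeded 4 h before compound addition. Exposure 24 h with 0.75 uM PK11195 final. Luciferase detected by ONE-Glo.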

[12] = qHTS assay to identify small molecule antagonists of the estrogen related receptor signaling pathway with the pleiotropic PPARgamma coactivator (PGC) from Tox21 10K library - cell viability counter screen (AID 1224840; active = well fitted cell-killing curve with a large enough effect in the repeat runs, not every such curve was filed as active; note: nearly all actives have a fitted effect of over 40% in size)
Outline: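 Counter-screen for cytotoxicity: after 17.5 h compound exposure at 37 C, CellTiter-Fluor reagent added to PGC/ERR cells for 30 min and fluorescence read. Cells were seeded at 2,000 per well 6 h before dosing.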

[13] = qHTS assay to identify small molecule antagonists of the estrogen related receptor signaling pathway with the pleiotropic PPARgamma coactivator (PGC) from Tox21 10K library (AID 1224841; call rule not given here; note: series mostly up to about 92 µM; actives are mostly falling curves and most rising ones were filed inactive; nearly all actives have a fitted effect of over 50% in size)
Outline: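 Luminescence (One-Glo, 30 min at room temperature) after 18 h compound treatment at 37 C of PGC/ERR reporter cells plated at 2,000 cells/well and settled 6 h beforehand.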

[14] = qHTS assay to identify small molecule agonists of the estrogen related receptor signaling pathway with the pleiotropic PPARgamma coactivator (PGC) from Tox21 10K library (AID 1224842); note: nearly all actives have a fitted effect of over 15% in size
Outline: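 PGC/ERR reporter cell line, 2,000 cells per well, incubated 6 h at 37 C before 23 nL compound in DMSO was added. After 18 h at 37 C, One-Glo luminescence read following 30 min at room temperature.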

Measured: Potency

Sequence of Luciferin 4-monooxygenase (Photinus pyralis) (P08659 whole entry, looked up): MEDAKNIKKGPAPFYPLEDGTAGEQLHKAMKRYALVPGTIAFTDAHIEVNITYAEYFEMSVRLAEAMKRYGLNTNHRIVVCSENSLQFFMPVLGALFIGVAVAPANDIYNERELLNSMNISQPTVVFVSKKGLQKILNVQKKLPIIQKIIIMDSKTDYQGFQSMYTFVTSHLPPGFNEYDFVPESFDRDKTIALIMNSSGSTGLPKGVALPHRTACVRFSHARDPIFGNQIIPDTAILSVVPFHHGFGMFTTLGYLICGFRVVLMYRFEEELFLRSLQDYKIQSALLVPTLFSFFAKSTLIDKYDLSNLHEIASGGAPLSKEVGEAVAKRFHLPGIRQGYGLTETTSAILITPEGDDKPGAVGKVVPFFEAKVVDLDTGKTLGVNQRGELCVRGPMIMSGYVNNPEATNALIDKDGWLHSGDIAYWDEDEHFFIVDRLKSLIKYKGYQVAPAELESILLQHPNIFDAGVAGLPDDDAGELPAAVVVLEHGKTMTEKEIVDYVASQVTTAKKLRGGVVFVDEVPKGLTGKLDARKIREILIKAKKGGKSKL
Sequence of Retinoic acid receptor RXR-alpha (Homo sapiens) (P19793 whole entry, looked up): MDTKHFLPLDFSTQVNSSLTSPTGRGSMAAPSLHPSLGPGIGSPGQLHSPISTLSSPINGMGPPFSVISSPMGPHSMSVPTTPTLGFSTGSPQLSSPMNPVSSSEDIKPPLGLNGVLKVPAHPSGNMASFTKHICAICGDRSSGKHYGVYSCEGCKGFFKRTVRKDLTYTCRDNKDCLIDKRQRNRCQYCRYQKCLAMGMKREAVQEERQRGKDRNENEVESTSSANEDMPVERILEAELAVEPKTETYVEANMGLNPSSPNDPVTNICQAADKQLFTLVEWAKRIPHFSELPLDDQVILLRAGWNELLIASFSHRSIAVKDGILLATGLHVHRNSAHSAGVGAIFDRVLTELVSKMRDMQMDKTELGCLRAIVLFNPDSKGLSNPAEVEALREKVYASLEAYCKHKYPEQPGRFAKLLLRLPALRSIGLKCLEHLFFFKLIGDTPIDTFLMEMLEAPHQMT
Sequence of Nuclear receptor subfamily 1 group I member 3 (Homo sapiens) (Q14994 whole entry, looked up): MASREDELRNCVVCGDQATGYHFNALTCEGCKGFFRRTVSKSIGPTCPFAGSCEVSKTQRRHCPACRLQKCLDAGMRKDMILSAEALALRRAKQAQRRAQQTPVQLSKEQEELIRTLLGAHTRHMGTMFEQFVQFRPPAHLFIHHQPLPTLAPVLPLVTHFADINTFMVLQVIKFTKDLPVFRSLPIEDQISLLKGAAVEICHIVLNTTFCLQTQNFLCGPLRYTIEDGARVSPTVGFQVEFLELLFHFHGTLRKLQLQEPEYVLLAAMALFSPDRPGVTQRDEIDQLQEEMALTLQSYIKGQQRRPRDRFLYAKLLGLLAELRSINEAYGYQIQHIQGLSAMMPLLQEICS

CC(C)(CC(=O)O)C(=O)O
inactive: all assays above

C[C@H]1C[C@@H](O)CC(C)(C)C1
inactive: all assays above

FC1(F)C(F)(F)C(F)(F)C2(F)C(F)(F)C(F)(F)C(F)(F)C(F)(F)C2(F)C1(F)F (configuration not stated)
inactive: all assays above

CCOC(=O)CCC(C)=O
inactive: all assays above

Cc1cc(O)cc2c1O[C@](C)(CCC[C@H](C)CCC[C@H](C)CCCC(C)C)CC2
inactive: all assays above

N[C@H]1CN(c2c(F)cc3c(=O)c(C(=O)O)cn(C4C[C@H]4F)c3c2Cl)CC12CC2 (some centres not stated)
inactive: all assays above

C=C1CC[C@H]2C[C@@H]1C2(C)C
not listed: [10] | [11] | [13] | [14]
inactive: all other assays above

C[N+](C)(C)CC(O)CC(=O)[O-] (configuration not stated)
inactive: all assays above

CS(=O)(=O)O
inactive: all assays above

Source: PubChem BioAssay (Tox21)
